Assay [1] in a line: Quantitative High-Throughput drug screen in 47 multiple myeloma cell lines against the NCATS MIPE library collection: Karpas620_DSMZ cell viability assay (AID 1918959). Further: nearly all actives have a fitted effect of over 30% in size. A digest of the protocol:
(§1)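 Luminescent ATP measurement with CellTiter-Glo gives viability, scaled between DMSO-only wells (100%) and media-only wells (0%). Cells, 500 per well, faced library compounds for 48 hours at 37C.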

Assay [2] is described as follows: Quantitative High-Throughput drug screen in 47 multiple myeloma cell lines against the NCATS MIPE library collection: KMM1_JCRB cell viability assay (AID 1918960). Further: nearly all actives have a fitted effect of over 30% in size. The procedure, abridged:
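Myeloma cells at 500 per well in 1536-well format treated with MIPE 4.0 library by pin transfer for 48 h at 37C, 5% CO2. Viability from ATP luminescence (CellTiter-Glo), normalized to DMSO (100%) and media-only (0%) wells.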

Assay [3] can be described thus: Quantitative High-Throughput drug screen in 47 multiple myeloma cell lines against the NCATS MIPE library collection: Karpas417_ECACC cell viability assay (AID 1918961). Conditions: Karpas417 myeloma viability, CellTiter-Glo ATP luminescence, 48 h; viability (% of DMSO): at 45.8 µM (top of the series). The procedure, abridged: (§2)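 Steps: seed 500 cells per well; pin-transfer MIPE 4.0 library; incubate 48 h at 37C, 5% CO2, humidified; add CellTiter-Glo, 5 min room temperature; read luminescence.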
On the technique in general: In ATP-based viability assays light output follows the ATP content of the culture.

The nature of assay [4]: Quantitative High-Throughput drug screen in 47 multiple myeloma cell lines against the NCATS MIPE library collection: KHM11_PLB cell viability assay (AID 1918962). Further: nearly all actives have a fitted effect of over 35% in size. The procedure, abridged: as §1
Assay [5] can be described thus: Quantitative High-Throughput drug screen in 47 multiple myeloma cell lines against the NCATS MIPE library collection: JIM3_ECACC cell viability assay (AID 1918963; further: nearly all actives have a fitted effect of over 35% in size). A digest of the protocol: as §1
The nature of assay [6]: Quantitative High-Throughput drug screen in 47 multiple myeloma cell lines against the NCATS MIPE library collection: JIM1_ECACC cell viability assay (AID 1918964). The procedure, abridged: (§3)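 CellTiter-Glo luminescence (ATP) after 48 h compound exposure, 37C/5% CO2; 500 cells/well; MIPE 4.0 approved/investigational drugs pinned in; DMSO = 100%, media only = 0% viability.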

A short description of assay [7]: Quantitative High-Throughput drug screen in 47 multiple myeloma cell lines against the NCATS MIPE library collection: INA6_PLB cell viability assay (AID 1918965; further: nearly all actives have a fitted effect of over 55% in size). The procedure, abridged:
as §2

Assay [8] in a line: Quantitative High-Throughput drug screen in 47 multiple myeloma cell lines against the NCATS MIPE library collection: JJN3_DSMZ cell viability assay (AID 1918966; further: nearly all actives have a fitted effect of over 50% in size). The procedure, abridged: as §3
Assay [9] is described as follows: Quantitative High-Throughput drug screen in 47 multiple myeloma cell lines against the NCATS MIPE library collection: H1112_PLB cell viability assay (AID 1918967; further: nearly all actives have a fitted effect of over 30% in size). A digest of the protocol: as §3
Assay [10] is described as follows: Quantitative High-Throughput drug screen in 47 multiple myeloma cell lines against the NCATS MIPE library collection: KMS27_JCRB cell viability assay (AID 1918970). Further: nearly all actives have a fitted effect of over 30% in size. Particulars: KMS27 myeloma cells, CellTiter-Glo ATP viability, 48 h; viability (% of DMSO): at 45.8 µM (top of the series). A digest of the protocol:
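Each line is seeded at 500 cells per well and treated with library compounds for 48 hours under 37 °C, 5% CO2. CellTiter-Glo is then added for 5 min at room temperature before median relative luminescence is recorded.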

A short description of assay [11]: Quantitative High-Throughput drug screen in 47 multiple myeloma cell lines against the NCATS MIPE library collection: KMS12BM_JCRB cell viability assay (AID 1918971). Further: nearly all actives have a fitted effect of over 35% in size. The procedure, abridged: (§4)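 Inhibition of cell viability is measured here. Each line was plated at 500 cells per well, treated with MIPE 4.0 drugs, kept 48 hours at 37C, then assayed for ATP content by CellTiter-Glo luminescence.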

Assay [12] in a line: Quantitative High-Throughput drug screen in 47 multiple myeloma cell lines against the NCATS MIPE library collection: KMS12PE_JCRB cell viability assay (AID 1918972). Further: nearly all actives have a fitted effect of over 30% in size. The procedure, abridged: as §2
A short description of assay [13]: Quantitative High-Throughput drug screen in 47 multiple myeloma cell lines against the NCATS MIPE library collection: KMS20_JCRB cell viability assay (AID 1918973). Further: nearly all actives have a fitted effect of over 45% in size. A digest of the protocol:
as §3

Assay [14] in a line: Quantitative High-Throughput drug screen in 47 multiple myeloma cell lines against the NCATS MIPE library collection: KMS26_JCRB cell viability assay (AID 1918975). Further: nearly all actives have a fitted effect of over 45% in size. The procedure, abridged:
as §4

A short description of assay [15]: Quantitative High-Throughput drug screen in 47 multiple myeloma cell lines against the NCATS MIPE library collection: MMM1_PLB cell viability assay (AID 1918976). Further: nearly all actives have a fitted effect of over 35% in size. The procedure, abridged: (§5)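 Inhibition of viability over 48 h was scored by ATP content (CellTiter-Glo) in 500-cell wells. Zero and full viability were defined by media-only and DMSO-only wells.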
Assay [16] is described as follows: Quantitative High-Throughput drug screen in 47 multiple myeloma cell lines against the NCATS MIPE library collection: MOLP8_DSMZ cell viability assay (AID 1918977). Further: nearly all actives have a fitted effect of over 45% in size. A digest of the protocol: as §5
Assay [17] can be described thus: Quantitative High-Throughput drug screen in 47 multiple myeloma cell lines against the NCATS MIPE library collection: NCIH929_DSMZ cell viability assay (AID 1918978). Further: nearly all actives have a fitted effect of over 35% in size. The procedure, abridged:
as §5

Assay [18] can be described thus: Quantitative High-Throughput drug screen in 47 multiple myeloma cell lines against the NCATS MIPE library collection: OCIMY1_PLB cell viability assay (AID 1918979). Further: nearly all actives have a fitted effect of over 35% in size. The procedure, abridged:
as §5

Assay [19] in a line: Quantitative High-Throughput drug screen in 47 multiple myeloma cell lines against the NCATS MIPE library collection: Karpas25_ECACC cell viability assay (AID 1918968; further: nearly all actives have a fitted effect of over 35% in size). A digest of the protocol: as §3
Assay [20] is described as follows: Quantitative High-Throughput drug screen in 47 multiple myeloma cell lines against the NCATS MIPE library collection: KMS21BM_JCRB cell viability assay (AID 1918974). Conditions: ATP luminescence, 48 h; viability: at 45.8 µM (top of the series). The procedure, abridged: as §3

These results are taken from PubChem BioAssay (NCATS).

Records with an inconclusive call do not appear. Active and inactive are the calls of the source. The call rests on the fitted dose curve; in most records, active means well fitted curve in the direction sought with a large enough effect; inconclusive means small, poorly fitted or top-dose-only effect, or another doubt; inactive means no such curve, though single readings can be large; an effect the other way counts as inactive or inconclusive.
Potency means the concentration at half of the fitted maximal effect.

As to `CC(=O)NCC(=O)N1[C@H]2CC[C@H]1c1cc(Nc3ncc(C(F)(F)F)c(NC4CCC4)n3)ccc12`, the Potency in assay [1] was 1320 nM (active); in [2], 3720 nM (active); in [3], 118 nM (active); in [4], 526 nM (active); in [5], 1180 nM (active); in assay [6] it was 332 nM (active). Also, the Potency in assay [7] is 935 nM (active); in [8], 2640 nM (active); in [9], 16600 nM (active); in [10], 166 nM (active); in assay [11], 9350 nM (active); in [12], 105 nM (active). In addition, the Potency in assay [13] is 1320 nM (active); in assay [14], 5260 nM (active); in assay [15] it was 1660 nM (active); in assay [16] it was 2640 nM (active); in [17], 935 nM (active).

For the compound `C#C[C@]1(O)CC[C@@H]2[C@@H]3CCC4=CC(=O)CC[C@@H]4[C@H]3CC[C@@]21CC`, the Potency entry in [1], in assay [2], in [3], in assay [5], in [6] and in [7] was “inactive” in each case. Moreover, the Potency result in assay [9], in assay [10], in assay [12], in [14], in assay [17] and in assay [18] was “inactive” in each case. The results for the Potency in [11], in assay [15] and in assay [16] were 1480 nM (active), 9350 nM (active) and 23500 nM (active), respectively.

Take `COc1cccc2c1C(=O)c1c(O)c3c(c(O)c1C2=O)C[C@@](O)(C(=O)CO)C[C@H]3O[C@H]1C[C@H](N)[C@H](O)[C@H](C)O1`: the Potency was 1050 nM (active) in assay [1]; 1870 nM (active) in assay [2]; 332 nM (active) in [4]; 332 nM (active) in assay [5]; 1050 nM (active) in assay [6]; 118 nM (active) in assay [7]. Also, the Potency in assay [19] is 118 nM (active); in [10] it was 743 nM (active); in assay [11], 166 nM (active); in assay [12] it was 1480 nM (active); in assay [13], 52.6 nM (active); in [14], 296 nM (active). Further, the Potency was 148 nM (active) in assay [15], 187 nM (active) in assay [16], 93.5 nM (active) in assay [17] and 296 nM (active) in assay [18].

Consider `Oc1ccc(-c2ccc(-c3cc(Nc4cccc(CNC5CC5)c4)n[nH]3)cc2)c(O)c1`, for which the Potency was 1180 nM (active) in [1]; 743 nM (active) in assay [2]; 833 nM (active) in [3]; 264 nM (active) in assay [6]; 662 nM (active) in [7]; 1320 nM (active) in assay [8]. Further, the Potency in assay [9] was 1480 nM (active); in [19], 1050 nM (active); in assay [10] it was 743 nM (active); in assay [11], 2640 nM (active); in assay [12] it was 1050 nM (active); in [13] it was 1320 nM (active). For the same compound, the Potency in assay [20] is 590 nM (active); in [14], 3320 nM (active); in assay [15], 2350 nM (active); in assay [16], 2090 nM (active); in [18], 9350 nM (active).

Turning to `O=C(CCCCCCC(=O)Nc1cccnc1)NO`, the Potency in assay [1] was 7430 nM (active); in [2], 1660 nM (active); in assay [4] it was 8330 nM (active); in assay [5], 16600 nM (active); in assay [6], 4180 nM (active); in assay [7], 833 nM (active). In addition, the Potency in assay [8] was 4180 nM (active); in [9], 5900 nM (active); in assay [19] it was 1660 nM (active); in assay [10], 7430 nM (active); in assay [11], 1870 nM (active); in assay [12], 2960 nM (active). Moreover, the Potency was 3320 nM (active) in assay [13]; 2350 nM (active) in assay [20]; 3720 nM (active) in assay [14]; 3320 nM (active) in assay [16]; 3720 nM (active) in assay [17]; 14800 nM (active) in assay [18].
